Assay outcomes deposited in PubChem BioAssay by The Scripps Research Institute Molecular Screening Center.
Hits are enriched below; roughly 0.9% of the tested compounds scored in any of these assays.
PPARg SRC-1 ag: agonists of human PPARgamma SRC-1 coactivator recruitment | P37231 | PPARgamma-SRC-1 coactivator recruitment biochemical assay | activation, % at 8 µM | 200,000 tested, 0.41% active | AID 631; in the data active = activation above about 19%
Target sequence (P37231 whole entry, looked up): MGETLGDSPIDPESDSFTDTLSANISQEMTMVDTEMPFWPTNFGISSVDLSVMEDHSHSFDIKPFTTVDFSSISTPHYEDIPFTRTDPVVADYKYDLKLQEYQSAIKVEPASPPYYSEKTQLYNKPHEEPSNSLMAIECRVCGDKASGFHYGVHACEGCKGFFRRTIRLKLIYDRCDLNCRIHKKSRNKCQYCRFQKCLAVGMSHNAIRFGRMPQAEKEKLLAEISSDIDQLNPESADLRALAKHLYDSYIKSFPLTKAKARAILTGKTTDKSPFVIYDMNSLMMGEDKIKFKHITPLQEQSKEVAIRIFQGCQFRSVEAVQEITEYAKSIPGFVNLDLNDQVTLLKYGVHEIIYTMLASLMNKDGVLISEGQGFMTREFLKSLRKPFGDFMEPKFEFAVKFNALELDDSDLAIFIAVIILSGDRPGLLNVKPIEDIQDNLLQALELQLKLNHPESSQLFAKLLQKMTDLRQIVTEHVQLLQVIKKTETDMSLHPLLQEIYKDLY
SRC1 TRFRET art: TR-FRET artefact, counter-screen to PPARgamma/SRC-1 agonist assay; TR-FRET detection artefact counter-screen, emission ratio; hits give high values; TR-FRET ratio at 8 µM; 99,000 tested, 0.34% active; AID 1051; in the data active = TR-FRET ratio above about 2300
PPARg SRC2 recr: agonists of SRC-2 recruitment by human PPARgamma; 200,000 tested, 0.34% active; P37231; activation, % at 8 µM; PPARgamma LBD-SRC-2 recruitment, biochemical; in the data active = activation above about 22%
SRC3 TRFRET art: TR-FRET artefact, counter-screen to PPARgamma/SRC-3 agonist assay | PPARgamma/SRC-3 format; hits give high values | TR-FRET ratio at 8 µM | 99,000 tested, 0.39% active
PPARg SRC3 recr: promotes SRC-3 coactivator recruitment by human PPARgamma. biochemical PPARgamma/SRC-3 coactivator recruitment assay. activation, % at 8 µM. 200,000 tested, 0.26% active; in the data active = activation above about 23%
SRC2 TRFRET art: TR-FRET artefact, counter-screen to PPARgamma/SRC-2 agonist assay | hits give high values | TR-FRET ratio at 8 µM | 200,000 tested, 0.4% active
Each line names hits and unclear results; the compound was inactive in the other large screens. Rule as the data show it, unless noted: active = TR-FRET ratio above about 2000; inactive = the rest.

O=c1oc2ccccc2c(O)c1C=Nc1cccnc1	none
Cc1ccc(CNC(=O)COc2ccc(C(=O)c3ccc(F)cc3)cc2)cc1	PPARg SRC-1 ag 39, SRC1 TRFRET art 2702
O=c1[nH]n(-c2ccccc2)c(=O)c2ccccc12	PPARg SRC-1 ag 20.5
N#Cc1cccc(NC(=O)CSc2ccc3c4c(cccc24)C(=O)c2ccccc2-3)c1	none (no result: SRC1 TRFRET art, SRC3 TRFRET art)
Oc1ccc(Cl)cc1C1=NNC(c2cc(Br)cc3c2OCOC3)C1 (stereo not drawn)	SRC1 TRFRET art 2488
COC(=O)c1cccc(NC2CC(=O)N(c3ccc(OC)c(OC)c3)C2=O)c1 (stereo not drawn)	SRC1 TRFRET art 2727
CCN(CC)C(=O)c1cn(CCC#N)nc1-c1ccc2c(c1)OCCO2	none
CCOc1ccc(-c2csc(NNC3=NCCCCC3)n2)cc1	PPARg SRC-1 ag 22.9, SRC1 TRFRET art 2430
CC(C)CCNC(=O)NC(=O)COC(=O)/C=C/c1cccc([N+](=O)[O-])c1	none
COC(=O)CCNc1n[nH]c(=O)[nH]c1=O	none
Clc1ccc(-c2ccc(C=Nc3ccc(N4CCOCC4)cc3)o2)c(Cl)c1	SRC2 TRFRET art 2149
COc1ccc(C(=O)NCC(=O)N=Nc2c(O)n(Cc3ccccc3)c3ccccc23)cc1OC	PPARg SRC2 recr 34.4, SRC2 TRFRET art 2099
S=C(Nc1ccc2nsnc2c1)NC1CCCCC1	SRC1 TRFRET art 2457
COc1ccc(-c2ccc(C#N)c(SCC(=O)NCCc3ccccc3)n2)cc1OC	SRC2 TRFRET art 2078
Nc1ccc(Sc2cnn(-c3ccccc3)c(=O)c2Cl)cc1	none (no result: SRC1 TRFRET art, SRC3 TRFRET art)
O=C(Cn1c(=S)[nH]c2ncccc2c1=O)NCCc1ccccc1	SRC1 TRFRET art 2328
O=C(CSc1ccccc1)N(c1ccc(Br)cc1)c1nccs1	none
COCCn1c(SCC(=O)Nc2sccc2C(N)=O)nnc1-c1ccncc1	none
CCOC(=O)C1=C(C)Nc2ccccc2N=C1NC(=O)c1ccc(Cl)c(S(=O)(=O)N2CCCC2)c1	SRC3 TRFRET art 2223
Cc1nc2ccc(-c3nc4ccc(N)cc4[nH]3)cc2[nH]1	SRC3 TRFRET art 2163
C#CCSc1nnc(-c2ccccc2)c(=O)[nH]1	PPARg SRC2 recr 22.5 (no result: SRC1 TRFRET art, SRC3 TRFRET art)
COc1ccc(-c2c(C#N)c(C)nc3c2C(=O)c2ccccc2-3)cc1	PPARg SRC-1 ag 23.9 (no result: SRC1 TRFRET art, SRC3 TRFRET art)
c1ccc(-n2ncc3c(NCc4cccs4)ncnc32)cc1	SRC3 TRFRET art 2147
CCOC(=O)C1=C(C)Nc2ccccc2N=C1NC(=O)c1cccc(S(=O)(=O)N(C)C)c1	none (no result: SRC1 TRFRET art, SRC3 TRFRET art)
Cc1nc2ccc(NC(=O)c3ccc(Cl)c(S(=O)(=O)N(C)c4ccccc4)c3)cc2s1	SRC3 TRFRET art 2532
CCOc1ccc(-c2nn(-c3ccccc3)cc2/C=C2\SC(N)=NC2=O)cc1C	PPARg SRC3 recr 29.3 (no result: SRC1 TRFRET art, SRC3 TRFRET art)
COc1ccc2cc(CN(CC3CCCO3)S(=O)(=O)c3ccccc3Cl)c(=O)[nH]c2c1 (stereo not drawn)	none (no result: SRC1 TRFRET art, SRC3 TRFRET art)
CC(C)(C)C1CCc2c(sc(NC(=O)CSc3nnc(-c4ccccc4)o3)c2C#N)C1 (stereo not drawn)	SRC2 TRFRET art 1982
COc1ccc(-c2cc(-c3ccc(Br)cc3)nc3ncnn23)cc1OC	SRC2 TRFRET art 2400 (no result: SRC1 TRFRET art, SRC3 TRFRET art)
COc1ccc(Nc2nc(S(=O)(=O)c3ccc(C)cc3)c(Cl)s2)cc1	PPARg SRC3 recr 23
COc1cccc(NC(=O)CN(C)C(C)C(=O)Nc2cc([N+](=O)[O-])ccc2Cl)c1 (stereo not drawn)	none
COc1ccc(Nc2cc(C)c3ccccc3n2)cc1	none
CC(C)Cc1nc2sc3c(NCc4ccco4)ncnc3c2c2c1COC(C)(C)C2	PPARg SRC2 recr 106, SRC2 TRFRET art 4130 (no result: SRC1 TRFRET art, SRC3 TRFRET art)
O=C1Nc2ccc(Cl)cc2C12Nc1ccccc1-c1nnc(SCc3ccccc3F)nc1O2 (stereo not drawn)	SRC1 TRFRET art 2406
CSc1cc(-c2ccc(Cl)cc2)n(Cc2ccccc2)c(=O)c1C#N	PPARg SRC3 recr 42.9 (no result: SRC1 TRFRET art, SRC3 TRFRET art)
CCN1C(=O)/C(=C\N(C)C)S/C1=N\S(=O)(=O)c1ccc(C)cc1	none
Cc1cc(C)c2[nH]c(=O)c(CN(Cc3ccc4c(c3)OCO4)Cc3nnnn3C3CCCC3)cc2c1	none (no result: SRC1 TRFRET art, SRC3 TRFRET art)
COc1ccc(-c2csc(N(CCc3ccc(OC)c(OC)c3)C(=O)COc3ccccc3)n2)cc1	SRC2 TRFRET art 2007 (no result: SRC1 TRFRET art, SRC3 TRFRET art)
COc1cccc(OCC(Cn2c(C)nc3ccccc32)OC(C)=O)c1 (stereo not drawn)	none
COc1ccc(-c2cc(-c3ccccc3)c(C#N)c(SCC(=O)Nc3ncc(C)s3)n2)cc1	SRC3 TRFRET art 2402
Clc1ccc2nc(-c3ccc4c(c3)OCO4)cn2c1	none
O=C(CSc1nnc(C2CC2)n1-c1ccccc1)NCCc1ccc(F)cc1	PPARg SRC2 recr 22.5, SRC2 TRFRET art 2046 (no result: SRC1 TRFRET art, SRC3 TRFRET art)
CN(C)C(=O)COC(=O)c1ccccc1Sc1ccccc1C#N	none
Cc1oc(-c2cccc(Cl)c2)nc1CN1CCC(C(=O)N2CCN(c3ccccc3F)CC2)CC1	SRC1 TRFRET art 2346
COc1ccc(OC)c(NC(=O)CSc2nnc(N)s2)c1	PPARg SRC2 recr 22.8 (no result: SRC1 TRFRET art, SRC3 TRFRET art)
CCN(CC)S(=O)(=O)c1ccc2c(c1)N(CC(=O)NCCc1ccc(S(N)(=O)=O)cc1)C(=O)CO2	none
COc1cc(-c2nc(-c3ccc(Br)o3)no2)cc(OC)c1OC	none (no result: SRC1 TRFRET art, SRC3 TRFRET art)
Cc1cccc(NC(=S)Nc2ccc(N3CCOCC3)cc2)c1C	SRC2 TRFRET art 1974
O=[N+]([O-])c1ccc(O)c(-c2nc(-c3ccccc3)c(-c3cccs3)[nH]2)c1	none (no result: SRC1 TRFRET art, SRC3 TRFRET art)
Cn1c(=O)c2[nH]c(-c3ccccc3)c(O)c2n(C)c1=O	SRC1 TRFRET art 2338
CN(C)N=C1c2cc(S(=O)(=O)N3CCOCC3)ccc2-c2ccc(S(=O)(=O)N3CCOCC3)cc21	none
Cn1c(=O)cc(OCCCC(=O)N2CCN(c3ccccc3)CC2)c2ccccc21	none (no result: SRC1 TRFRET art, SRC3 TRFRET art)
Cc1ccc(S(=O)(=O)N2CCC(=O)N(CCOCc3ccc(Cl)cc3)CC2)cc1	none
O=C(CSc1ncccn1)NC1CCCc2ccccc21 (stereo not drawn)	none
COc1cccc(CC2(CO)CCCN(CC3=Cc4cc(Cl)ccc4OC3)C2)c1 (stereo not drawn)	none
O=C(CSc1ncccc1-c1nc2ccccc2[nH]1)N1CCc2ccccc21	SRC1 TRFRET art 2802, SRC3 TRFRET art 3407, SRC2 TRFRET art 2650
Cc1ccnc(SCC(=O)Nc2sc3c(c2C#N)CCC(C(C)(C)C)C3)n1 (stereo not drawn)	none (no result: SRC1 TRFRET art, SRC3 TRFRET art)
